Source: ChEMBL document CHEMBL1157539, “Thousands of chemical starting points for antimalarial lead identification” (Nature, 2010)

Each compound was assayed on Plasmodium falciparum (assay: GSK_TCMDC: Inhibition of Plasmodium falciparum Dd2 in whole red blood cells, using parasite LDH activity as an index of growth. Test compounds present at 2uM).
Type: functional

Row | Compound | Inhibition [%]
1 | CCCNCc1ccc(-c2ccc(CN(Cc3cnc(C)cn3)C(=O)CC#N)cc2)nc1.O=C(O)C(F)(F)F | 0
2 | Cc1cc(N[C@@H](Cc2ccccc2)C(=O)NCCOc2ccccc2)nc(NCCOc2ccccc2)n1.O=C(O)C(F)(F)F | 24
3 | COC(=O)c1c(C#N)c(OC)cc(O)c1CSC[C@H](Nc1nc(-c2ccc([N+](=O)[O-])cc2)cs1)C(=O)NCCN1CCCCC1 | 88
4 | Cc1ccc(C(=O)Cn2nc(-c3ccc(C)c(S(=O)(=O)N4CCCCC4)c3)ccc2=O)cc1 | 76
5 | COc1ccc(CCNCCCCCCNCCc2cccc([N+](=O)[O-])c2)cc1OC.Cl | 0
6 | CCCCCCN1CCC(NCc2cccc(-n3ccnc3)c2)CC1.O=C(O)C(F)(F)F | 100
7 | Cc1nc(NCc2ccccc2)cc(NCC(O)c2ccc(O)cc2)n1 (stereo unspecified) | 10
8 | Br.CCCc1cc(C(C)=O)ccc1OCCCON1C(=N)N=C(N)NC1(C)C | 96
9 | CC1(C)N=C(N)N=C(N)N1c1ccc2ccccc2c1.Cl | 0
10 | COCCCn1c(=N)c(C(=O)NCCc2ccc(OC)cc2)cc2c(=O)n3cccc(C)c3nc21 | 33
11 | CNC(=O)c1cncc(/C=C/c2ccccc2S(N)(=O)=O)c1 | 77
12 | Cc1c(Cn2ncc(N3CC(C)NC(C)C3)c(Cl)c2=O)cccc1NC(=O)Nc1ccc(-c2ccccc2)cc1.O=C(O)C(F)(F)F (stereo unspecified) | 35
13 | COc1ccc(-c2nc(NC(=O)Cc3ccc4c(c3)OCCO4)sc2C)cc1 | 99
14 | CCC(CC)N1CCN(CC(=O)Nc2ccc([N+](=O)[O-])cc2C(=O)Nc2cccc(OC)c2)CC1 | 35
15 | Cc1cc(=NN=Cc2ccccc2Cl)c2ccc(F)cc2[nH]1 | 100
16 | COc1ccc2nccc([C@@H](O)CN3CCC(NCCOc4cccc(C(F)(F)F)c4)CC3)c2c1.O=C(O)C(=O)O | 74
17 | CCCCCCCOc1ccc(NC(=O)Nc2ccc(Cn3ncc(N4CCCNCC4)c(Cl)c3=O)cc2)cc1.O=C(O)C(F)(F)F | 28
18 | COc1ccc2nccc([C@@H](O)CN3CCC(NCCc4c[nH]c5ccccc45)CC3)c2c1.O=C(O)C(=O)O | 77
19 | Cn1nc(C(F)(F)F)c(-c2ccc(F)cc2)c1NC(=O)Nc1ccccc1 | 99
20 | Clc1cc(Nc2ncnc3sc(C#Cc4ncc[nH]4)cc23)ccc1OCc1ccccn1 | 6
21 | CN1CCC[C@H]1COc1ccc(CN2CC[C@H](NC(=O)c3ccc(Cl)c(Cl)c3)C2)c2ccccc12.O=C(O)C(F)(F)F | 98
22 | CCCC(=O)NC(c1cccs1)c1cc(Cl)c2cccnc2c1O (stereo unspecified) | 61
23 | COc1ccc(CC(=O)NC(CCCN2CCC(c3ccccc3)CC2)c2ccc(Cl)c(Cl)c2)cc1OC (stereo unspecified) | 57
24 | Cc1cc(N(C)C)nc(Nc2ccc(NS(=O)(=O)c3ccccc3)cc2)n1 | 11
25 | CCC(C)NC(=O)CN1CN(c2ccccc2)C2(CCN(C(=O)c3ccc(-c4ccccc4)cc3)CC2)C1=O (stereo unspecified) | 100
26 | Cl.N[C@@H](CCNCc1ccc(-c2cccnc2)cc1)Cc1ccc(F)c(F)c1 | 57

Each compound was assayed on HepG2 (assay: GSK_TCMDC: Percent inhibition of human HepG2 cell line. Test compounds present at 10uM.).
Type: functional

Row | Compound | Inhibition [%]
27 | Cc1cnc2ccc(NS(=O)(=O)c3sc4ccc(Cl)cc4c3C)cc2c1N1CCNCC1.Cl | 0
28 | COc1ccc(Nc2cc(C)nc(Nc3ccc(NC(C)=O)cc3)n2)cc1 | 16
29 | CN1CCC(C(=O)Nc2cccc(-c3ccc(-c4nc5cc(F)ccc5[nH]4)cc3)c2)CC1 | 12
30 | Cc1cc2c(cc1C(F)(F)F)N(C(=O)Nc1ccc(OCCN(C)C)c(C(F)(F)F)c1)CC2.Cl | 38
31 | Cc1cc(=O)[nH]c(-n2nc(C)cc2NC(=O)C2(c3ccc(Cl)cc3)CCCC2)n1 | 30
32 | Nc1cccc(CNCc2ccc(-c3ccc(-c4nc5cc(C(F)(F)F)ccc5[nH]4)s3)cc2)c1.O=C(O)C(F)(F)F | 28
33 | Cc1ccc2nc(-c3ccc(C(=O)NCc4ccc(Cl)c(Cl)c4)cc3)[nH]c2c1C | 19
34 | Cc1cccc2nc(-c3ccc(-c4ccc(CN5CCCC(N)C5)cc4)cc3)[nH]c12.O=C(O)C(F)(F)F (stereo unspecified) | 33
35 | Cc1nc(-c2nc(NCCc3cnccn3)ncc2-c2ccsc2)sc1C | 0
36 | Cn1cnc2c(Nc3ccncc3)nc(-c3ccc4ccccc4c3)nc21 | 55
37 | O=C(Nc1ccc2c(c1)OCCO2)c1cc(-c2cccnc2)nc2ccc(Cl)cc12 | 2
38 | CNc1ccc(CNCc2cccc(-c3ccc(-c4nc5ccccc5[nH]4)s3)c2)cc1.O=C(O)C(F)(F)F | 15
39 | CC(C)=CCc1c(-c2ccc(O)cc2O)oc2c3c(cc(O)c2c1=O)OC(C)(C)C=C3 [MORUSIN] | 1
40 | O=C(/C=C/c1ccc(Cl)c(Cl)c1)NCCCCCN1CCC(c2c[nH]c3ccc(O)cc23)CC1 | 20
41 | CCCNCc1ccc(-c2ccc(CN(Cc3cnc(C)cn3)C(=O)CC#N)cc2)nc1.O=C(O)C(F)(F)F | 4
42 | Cc1cc(N[C@@H](Cc2ccccc2)C(=O)NCCOc2ccccc2)nc(NCCOc2ccccc2)n1.O=C(O)C(F)(F)F | 0
43 | COC(=O)c1c(C#N)c(OC)cc(O)c1CSC[C@H](Nc1nc(-c2ccc([N+](=O)[O-])cc2)cs1)C(=O)NCCN1CCCCC1 | 5
44 | Cc1ccc(C(=O)Cn2nc(-c3ccc(C)c(S(=O)(=O)N4CCCCC4)c3)ccc2=O)cc1 | 6
45 | COc1ccc(CCNCCCCCCNCCc2cccc([N+](=O)[O-])c2)cc1OC.Cl | 13
46 | CCCCCCN1CCC(NCc2cccc(-n3ccnc3)c2)CC1.O=C(O)C(F)(F)F | 3

Row | Compound | Inhibition [%]
47 | Cc1nc(NCc2ccccc2)cc(NCC(O)c2ccc(O)cc2)n1 (stereo unspecified) | 5
48 | Br.CCCc1cc(C(C)=O)ccc1OCCCON1C(=N)N=C(N)NC1(C)C | 61
49 | CC1(C)N=C(N)N=C(N)N1c1ccc2ccccc2c1.Cl | 48
50 | COCCCn1c(=N)c(C(=O)NCCc2ccc(OC)cc2)cc2c(=O)n3cccc(C)c3nc21 | 18
51 | CNC(=O)c1cncc(/C=C/c2ccccc2S(N)(=O)=O)c1 | 17
52 | Cc1c(Cn2ncc(N3CC(C)NC(C)C3)c(Cl)c2=O)cccc1NC(=O)Nc1ccc(-c2ccccc2)cc1.O=C(O)C(F)(F)F (stereo unspecified) | 97
53 | COc1ccc(-c2nc(NC(=O)Cc3ccc4c(c3)OCCO4)sc2C)cc1 | 0
54 | CCC(CC)N1CCN(CC(=O)Nc2ccc([N+](=O)[O-])cc2C(=O)Nc2cccc(OC)c2)CC1 | 35
55 | Cc1cc(=NN=Cc2ccccc2Cl)c2ccc(F)cc2[nH]1 | 6
56 | COc1ccc2nccc([C@@H](O)CN3CCC(NCCOc4cccc(C(F)(F)F)c4)CC3)c2c1.O=C(O)C(=O)O | 16
57 | CCCCCCCOc1ccc(NC(=O)Nc2ccc(Cn3ncc(N4CCCNCC4)c(Cl)c3=O)cc2)cc1.O=C(O)C(F)(F)F | 60
58 | COc1ccc2nccc([C@@H](O)CN3CCC(NCCc4c[nH]c5ccccc45)CC3)c2c1.O=C(O)C(=O)O | 0
59 | Cn1nc(C(F)(F)F)c(-c2ccc(F)cc2)c1NC(=O)Nc1ccccc1 | 3
60 | Clc1cc(Nc2ncnc3sc(C#Cc4ncc[nH]4)cc23)ccc1OCc1ccccn1 | 10
61 | CN1CCC[C@H]1COc1ccc(CN2CC[C@H](NC(=O)c3ccc(Cl)c(Cl)c3)C2)c2ccccc12.O=C(O)C(F)(F)F | 47
62 | CCCC(=O)NC(c1cccs1)c1cc(Cl)c2cccnc2c1O (stereo unspecified) | 51
63 | COc1ccc(CC(=O)NC(CCCN2CCC(c3ccccc3)CC2)c2ccc(Cl)c(Cl)c2)cc1OC (stereo unspecified) | 28
64 | Cc1cc(N(C)C)nc(Nc2ccc(NS(=O)(=O)c3ccccc3)cc2)n1 | 0
65 | CCC(C)NC(=O)CN1CN(c2ccccc2)C2(CCN(C(=O)c3ccc(-c4ccccc4)cc3)CC2)C1=O (stereo unspecified) | 0
66 | Cl.N[C@@H](CCNCc1ccc(-c2cccnc2)cc1)Cc1ccc(F)c(F)c1 | 45
